According to article PMC9911399, “Two distinct binding modes provide the RNA-binding protein RbFox with extraordinary sequence specificity”:
Numbering of substitutions follows the chain as printed; changes in the protein carry UniProt numbers. Over roughly 16,000 sequences, “ka relative to ugcaugu” has its median near 0.096; the highest 2% begin near 0.35. This excerpt belongs to a sample that is enriched for the highest values.

T1: RBFOX1 RRM RbFoxmut (Fox-RRM*) (Homo sapiens, UniProt Q9NWB1 109-208, R118D;E147R;N151S;E152T)
T1 sequence: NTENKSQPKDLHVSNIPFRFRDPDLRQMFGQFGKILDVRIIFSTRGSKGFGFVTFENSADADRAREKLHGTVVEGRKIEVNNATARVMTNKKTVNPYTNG

B1: CUGGUGC (DNA:RNA)
RNA: GGGAGACCGGAAUUCAGAUUGUCCCUGGUGCUUAAAUCCCGUCGUAGCCACCA
DNA 1: CAATCTGAATTCCGGTCTCCC
DNA 2: TGGTGGCTACGACGGGATT
B2: CGGACCU (DNA:RNA)
RNA: B1 RNA with U26G, G28A, U29C, G30C, C31U
DNA 1: CAATCTGAATTCCGGTCTCCC
DNA 2: TGGTGGCTACGACGGGATT
B3: CGGAUAC (DNA:RNA)
RNA: B1 RNA with U26G, G28A, G30A
DNA 1: CAATCTGAATTCCGGTCTCCC
DNA 2: TGGTGGCTACGACGGGATT
B4: CUCGGCU (DNA:RNA)
RNA: B1 RNA with G27C, U29G, G30C, C31U
DNA 1: CAATCTGAATTCCGGTCTCCC
DNA 2: TGGTGGCTACGACGGGATT
B5: AGCGAAC (DNA:RNA)
RNA: B1 RNA with C25A, U26G, G27C, U29A, G30A
DNA 1: CAATCTGAATTCCGGTCTCCC
DNA 2: TGGTGGCTACGACGGGATT
B6: UCGAUAG (DNA:RNA)
RNA: B1 RNA with C25U, U26C, G28A, G30A, C31G
DNA 1: CAATCTGAATTCCGGTCTCCC
DNA 2: TGGTGGCTACGACGGGATT
B7: AGCAAGC (DNA:RNA)
RNA: B1 RNA with C25A, U26G, G27C, G28A, U29A
DNA 1: CAATCTGAATTCCGGTCTCCC
DNA 2: TGGTGGCTACGACGGGATT
B8: GGGGAAC (DNA:RNA)
RNA: B1 RNA with C25G, U26G, U29A, G30A
DNA 1: CAATCTGAATTCCGGTCTCCC
DNA 2: TGGTGGCTACGACGGGATT
B9: AUGUCGU (DNA:RNA)
RNA: B1 RNA with C25A, G28U, U29C, C31U
DNA 1: CAATCTGAATTCCGGTCTCCC
DNA 2: TGGTGGCTACGACGGGATT
B10: GGGCAUG (DNA:RNA)
RNA: B1 RNA with C25G, U26G, G28C, U29A, G30U, C31G
DNA 1: CAATCTGAATTCCGGTCTCCC
DNA 2: TGGTGGCTACGACGGGATT
B11: ACCGGCA (DNA:RNA)
RNA: B1 RNA with C25A, U26C, G27C, U29G, G30C, C31A
DNA 1: CAATCTGAATTCCGGTCTCCC
DNA 2: TGGTGGCTACGACGGGATT
B12: AGGCAUC (DNA:RNA)
RNA: B1 RNA with C25A, U26G, G28C, U29A, G30U
DNA 1: CAATCTGAATTCCGGTCTCCC
DNA 2: TGGTGGCTACGACGGGATT
B13: GGGCAUA (DNA:RNA)
RNA: B1 RNA with C25G, U26G, G28C, U29A, G30U, C31A
DNA 1: CAATCTGAATTCCGGTCTCCC
DNA 2: TGGTGGCTACGACGGGATT
B14: GGCAUGU (DNA:RNA)
RNA: B1 RNA with C25G, U26G, G27C, G28A, C31U
DNA 1: CAATCTGAATTCCGGTCTCCC
DNA 2: TGGTGGCTACGACGGGATT
B15: GGGGGCA (DNA:RNA)
RNA: B1 RNA with C25G, U26G, U29G, G30C, C31A
DNA 1: CAATCTGAATTCCGGTCTCCC
DNA 2: TGGTGGCTACGACGGGATT
B16: AGGCAUG (DNA:RNA)
RNA: B1 RNA with C25A, U26G, G28C, U29A, G30U, C31G
DNA 1: CAATCTGAATTCCGGTCTCCC
DNA 2: TGGTGGCTACGACGGGATT
B17: GGCAUUU (DNA:RNA)
RNA: B1 RNA with C25G, U26G, G27C, G28A, G30U, C31U
DNA 1: CAATCTGAATTCCGGTCTCCC
DNA 2: TGGTGGCTACGACGGGATT
B18: CGGCAUG (DNA:RNA)
RNA: B1 RNA with U26G, G28C, U29A, G30U, C31G
DNA 1: CAATCTGAATTCCGGTCTCCC
DNA 2: TGGTGGCTACGACGGGATT
B19: AGGCAUA (DNA:RNA)
RNA: B1 RNA with C25A, U26G, G28C, U29A, G30U, C31A
DNA 1: CAATCTGAATTCCGGTCTCCC
DNA 2: TGGTGGCTACGACGGGATT
B20: CGGCAUA (DNA:RNA)
RNA: B1 RNA with U26G, G28C, U29A, G30U, C31A
DNA 1: CAATCTGAATTCCGGTCTCCC
DNA 2: TGGTGGCTACGACGGGATT

Each binder was assayed against T1, RBFOX1 RRM RbFoxmut (Fox-RRM*) (assay: EMSA; HiTS-Eq, 1 nM pool, 10 min; buffer printed only for the single-RNA assays: 10 mM Tris pH 7.5, 150 mM NaCl, 3.4 mM EDTA, 0.001% NP-40, 30 C). Conditions: tags: His6 N-terminal (pET28a); label: 5' 32P.
Method in brief: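 Purified RbFox RRM, wild type or mutant, was incubated for 10 min in 50 µL with 1 nM of a 5′-radiolabelled RNA pool carrying 7 randomized nucleotides, whose flanks were annealed to DNA oligonucleotides, over a series of increasing protein concentrations. Unbound RNA was resolved on 8% native PAGE, cut out, reverse-transcribed, barcoded by PCR and sequenced on an Illumina HiSeq 2500. Relative association constants were derived from changes in read counts for each RNA species versus the control reaction and normalised to the cognate motif.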

Binder	binding signal
B1	0.0874 KA relative to UGCAUGU
B2	0.0739 KA relative to UGCAUGU
B3	0.0884 KA relative to UGCAUGU
B4	0.0859 KA relative to UGCAUGU
B5	0.0784 KA relative to UGCAUGU
B6	0.1 KA relative to UGCAUGU
B7	0.0622 KA relative to UGCAUGU
B8	0.0664 KA relative to UGCAUGU
B9	0.137 KA relative to UGCAUGU
B10	1.23 KA relative to UGCAUGU
B11	0.1 KA relative to UGCAUGU
B12	0.222 KA relative to UGCAUGU
B13	0.134 KA relative to UGCAUGU
B14	0.834 KA relative to UGCAUGU
B15	0.128 KA relative to UGCAUGU
B16	0.799 KA relative to UGCAUGU
B17	0.0782 KA relative to UGCAUGU
B18	0.998 KA relative to UGCAUGU
B19	0.11 KA relative to UGCAUGU
B20	0.108 KA relative to UGCAUGU
